Reference: the supplement of paper PMC7724964

What was measured:
Assay in all cases: phage ELISA signal ratio (GST-PRM binding over GST background); higher = stronger binding of peptide-phage to the PRM
[1] = target: T1, TRIM11 268-461 SPRY (domain begin residue: 268, domain end residue: 461), Q96F44
T1 chain: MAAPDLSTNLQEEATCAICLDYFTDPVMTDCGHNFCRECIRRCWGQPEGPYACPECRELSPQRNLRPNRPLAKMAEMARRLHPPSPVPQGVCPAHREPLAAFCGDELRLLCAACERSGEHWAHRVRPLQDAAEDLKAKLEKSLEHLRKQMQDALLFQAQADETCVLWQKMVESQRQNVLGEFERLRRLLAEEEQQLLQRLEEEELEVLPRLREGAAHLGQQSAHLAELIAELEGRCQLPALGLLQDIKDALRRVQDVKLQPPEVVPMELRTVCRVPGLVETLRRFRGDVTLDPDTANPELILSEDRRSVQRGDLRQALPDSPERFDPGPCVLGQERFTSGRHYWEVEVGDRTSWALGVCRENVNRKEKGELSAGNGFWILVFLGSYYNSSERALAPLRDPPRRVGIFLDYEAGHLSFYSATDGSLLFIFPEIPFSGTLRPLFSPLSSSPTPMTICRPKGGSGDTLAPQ
In short: (§1)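 Approximately 48 individual clones from selection rounds 4 and 5 were tested by phage ELISA, and those scoring positive were sequenced. They came from five rounds of selecting an M13 phage library of randomized, cysteine-free, glycine-flanked hexadecapeptides on the gene-8 major coat protein against human peptide recognition domains fused to the C-terminus of glutathione S-transferase (GST) in 96-well plates. Each figure in the table is the ELISA signal on the GST-domain fusion relative to the signal on GST alone.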

[2] = target: T2, TOM1L2 1-153 VHS (domain begin residue: 1, domain end residue: 153), Q6ZVM7
T2 chain: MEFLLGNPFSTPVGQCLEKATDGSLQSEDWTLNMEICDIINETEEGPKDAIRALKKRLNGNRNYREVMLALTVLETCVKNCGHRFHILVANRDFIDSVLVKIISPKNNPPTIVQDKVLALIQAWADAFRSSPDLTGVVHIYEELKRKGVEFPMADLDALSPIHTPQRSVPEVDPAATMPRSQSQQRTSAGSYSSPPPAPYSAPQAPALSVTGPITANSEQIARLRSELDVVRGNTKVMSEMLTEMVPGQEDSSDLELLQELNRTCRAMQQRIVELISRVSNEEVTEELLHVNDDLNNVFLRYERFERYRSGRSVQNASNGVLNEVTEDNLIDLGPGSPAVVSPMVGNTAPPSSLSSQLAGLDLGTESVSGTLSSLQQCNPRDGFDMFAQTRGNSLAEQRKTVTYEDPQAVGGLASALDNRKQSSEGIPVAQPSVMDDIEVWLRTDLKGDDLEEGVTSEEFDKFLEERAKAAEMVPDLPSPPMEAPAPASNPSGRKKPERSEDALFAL
In short: as §1

[3] = target: TOM1 1-153 VHS (domain begin residue: 1, domain end residue: 153), O60784
In short: as §1

[4] = target: TRIM21 268-465 SPRY (domain begin residue: 268, domain end residue: 465), P19474
In short: as §1

[5] = target: TRIM25 439-630 SPRY (domain begin residue: 439, domain end residue: 630), Q14258
In short: as §1

[6] = target: T3, TSG101 1-145 UEV (domain begin residue: 1, domain end residue: 145), Q99816
T3 chain: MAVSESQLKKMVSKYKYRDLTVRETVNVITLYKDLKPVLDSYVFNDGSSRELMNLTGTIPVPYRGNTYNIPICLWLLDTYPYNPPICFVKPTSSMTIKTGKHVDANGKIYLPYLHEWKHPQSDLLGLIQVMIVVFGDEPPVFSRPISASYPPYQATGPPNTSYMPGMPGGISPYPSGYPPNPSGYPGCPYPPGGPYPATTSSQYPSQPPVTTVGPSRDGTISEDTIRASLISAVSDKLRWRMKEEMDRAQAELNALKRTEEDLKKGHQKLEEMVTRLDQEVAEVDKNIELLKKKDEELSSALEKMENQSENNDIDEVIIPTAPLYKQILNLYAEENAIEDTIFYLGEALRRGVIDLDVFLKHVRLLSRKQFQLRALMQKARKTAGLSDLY
In short: as §1

[7] = target: T4, TRIM10 292-481 SPRY (domain begin residue: 292, domain end residue: 481), Q9UDY6
T4 chain: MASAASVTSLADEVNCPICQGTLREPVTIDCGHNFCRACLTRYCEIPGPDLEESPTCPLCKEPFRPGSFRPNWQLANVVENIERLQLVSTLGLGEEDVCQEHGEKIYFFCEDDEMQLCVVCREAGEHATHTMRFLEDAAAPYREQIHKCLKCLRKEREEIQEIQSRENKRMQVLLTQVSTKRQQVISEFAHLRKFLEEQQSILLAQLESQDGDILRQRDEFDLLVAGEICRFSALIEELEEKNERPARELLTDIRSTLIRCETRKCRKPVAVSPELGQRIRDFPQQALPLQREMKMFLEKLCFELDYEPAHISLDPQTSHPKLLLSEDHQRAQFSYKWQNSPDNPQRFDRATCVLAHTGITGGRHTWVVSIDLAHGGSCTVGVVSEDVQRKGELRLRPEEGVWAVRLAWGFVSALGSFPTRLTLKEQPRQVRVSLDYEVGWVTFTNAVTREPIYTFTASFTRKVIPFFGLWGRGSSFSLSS
In short: as §1

[8] = target: T5, TOM1L1 1-150 VHS (domain begin residue: 1, domain end residue: 150), O75674
T5 chain: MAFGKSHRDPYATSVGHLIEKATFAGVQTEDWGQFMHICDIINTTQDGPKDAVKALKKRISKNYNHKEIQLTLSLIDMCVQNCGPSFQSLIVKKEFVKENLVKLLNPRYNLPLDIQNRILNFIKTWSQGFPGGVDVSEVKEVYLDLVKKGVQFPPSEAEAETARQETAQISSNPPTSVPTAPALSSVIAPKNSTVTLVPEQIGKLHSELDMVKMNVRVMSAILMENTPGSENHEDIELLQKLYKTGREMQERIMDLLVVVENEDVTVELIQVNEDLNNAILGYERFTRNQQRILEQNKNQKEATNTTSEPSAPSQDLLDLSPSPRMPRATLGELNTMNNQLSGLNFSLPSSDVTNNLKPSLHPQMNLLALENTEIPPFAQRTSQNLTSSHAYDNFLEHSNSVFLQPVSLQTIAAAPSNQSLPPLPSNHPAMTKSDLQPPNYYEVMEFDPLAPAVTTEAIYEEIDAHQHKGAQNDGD
In short: as §1

[9] = target: TRIM7 324-511 SPRY (domain begin residue: 324, domain end residue: 511), Q9C029
In short: as §1

[10] = target: T6, TRIM39 319-514 SPRY (domain begin residue: 319, domain end residue: 514), Q9HCM9
T6 chain: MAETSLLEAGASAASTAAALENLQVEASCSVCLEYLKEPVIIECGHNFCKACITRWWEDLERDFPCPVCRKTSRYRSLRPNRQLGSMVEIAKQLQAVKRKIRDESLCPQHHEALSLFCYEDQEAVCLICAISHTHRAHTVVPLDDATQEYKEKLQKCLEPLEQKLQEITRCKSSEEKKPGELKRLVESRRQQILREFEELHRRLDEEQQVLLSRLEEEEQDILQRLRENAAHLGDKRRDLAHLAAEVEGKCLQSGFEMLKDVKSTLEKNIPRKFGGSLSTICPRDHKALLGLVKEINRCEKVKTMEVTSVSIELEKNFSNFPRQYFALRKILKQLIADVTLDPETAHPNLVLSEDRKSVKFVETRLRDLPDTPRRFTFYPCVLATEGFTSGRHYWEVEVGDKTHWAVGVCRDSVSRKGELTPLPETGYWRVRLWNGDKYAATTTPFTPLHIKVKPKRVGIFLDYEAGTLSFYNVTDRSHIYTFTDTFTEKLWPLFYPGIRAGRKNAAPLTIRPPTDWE
In short: as §1

[11] = target: TLN2 312-417 IRS (domain begin residue: 312, domain end residue: 417), Q9Y4G6
In short: as §1

[12] = target: TRIM30 281-496 SPRY (domain begin residue: 281, domain end residue: 496)
In short: as §1

Chain of TRIM25 439-630 SPRY (domain begin residue: 439, domain end residue: 630), Q14258 (Q14258 whole entry): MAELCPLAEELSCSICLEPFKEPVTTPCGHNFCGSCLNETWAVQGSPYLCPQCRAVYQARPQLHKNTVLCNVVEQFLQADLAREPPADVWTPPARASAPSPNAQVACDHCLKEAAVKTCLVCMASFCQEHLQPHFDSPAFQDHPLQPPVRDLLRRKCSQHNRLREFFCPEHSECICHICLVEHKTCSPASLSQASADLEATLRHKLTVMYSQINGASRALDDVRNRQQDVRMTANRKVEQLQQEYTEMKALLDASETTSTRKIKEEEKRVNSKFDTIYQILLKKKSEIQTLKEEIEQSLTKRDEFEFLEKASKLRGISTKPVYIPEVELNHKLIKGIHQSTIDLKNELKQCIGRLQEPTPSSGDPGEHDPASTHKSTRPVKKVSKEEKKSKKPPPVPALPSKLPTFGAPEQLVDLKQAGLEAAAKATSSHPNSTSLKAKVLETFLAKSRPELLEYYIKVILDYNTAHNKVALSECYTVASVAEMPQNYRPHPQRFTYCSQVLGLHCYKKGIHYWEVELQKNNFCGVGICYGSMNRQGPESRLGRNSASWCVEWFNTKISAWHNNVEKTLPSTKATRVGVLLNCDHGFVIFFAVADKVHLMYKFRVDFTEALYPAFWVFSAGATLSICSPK
Chain of TRIM21 268-465 SPRY (domain begin residue: 268, domain end residue: 465), P19474 (P19474 whole entry): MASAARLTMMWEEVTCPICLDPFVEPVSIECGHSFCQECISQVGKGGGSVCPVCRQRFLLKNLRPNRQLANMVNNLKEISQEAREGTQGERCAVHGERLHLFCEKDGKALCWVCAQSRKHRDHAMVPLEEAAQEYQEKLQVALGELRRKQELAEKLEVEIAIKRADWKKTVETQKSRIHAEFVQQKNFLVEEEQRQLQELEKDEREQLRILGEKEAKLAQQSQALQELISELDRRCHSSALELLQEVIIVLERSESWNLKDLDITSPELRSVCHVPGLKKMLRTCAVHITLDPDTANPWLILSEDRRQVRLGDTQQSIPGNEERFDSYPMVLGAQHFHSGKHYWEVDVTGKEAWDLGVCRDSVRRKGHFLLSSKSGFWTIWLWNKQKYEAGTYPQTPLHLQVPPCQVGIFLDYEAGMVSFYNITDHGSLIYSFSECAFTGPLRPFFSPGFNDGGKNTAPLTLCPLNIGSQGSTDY
Chain of TOM1 1-153 VHS (domain begin residue: 1, domain end residue: 153), O60784 (O60784 whole entry): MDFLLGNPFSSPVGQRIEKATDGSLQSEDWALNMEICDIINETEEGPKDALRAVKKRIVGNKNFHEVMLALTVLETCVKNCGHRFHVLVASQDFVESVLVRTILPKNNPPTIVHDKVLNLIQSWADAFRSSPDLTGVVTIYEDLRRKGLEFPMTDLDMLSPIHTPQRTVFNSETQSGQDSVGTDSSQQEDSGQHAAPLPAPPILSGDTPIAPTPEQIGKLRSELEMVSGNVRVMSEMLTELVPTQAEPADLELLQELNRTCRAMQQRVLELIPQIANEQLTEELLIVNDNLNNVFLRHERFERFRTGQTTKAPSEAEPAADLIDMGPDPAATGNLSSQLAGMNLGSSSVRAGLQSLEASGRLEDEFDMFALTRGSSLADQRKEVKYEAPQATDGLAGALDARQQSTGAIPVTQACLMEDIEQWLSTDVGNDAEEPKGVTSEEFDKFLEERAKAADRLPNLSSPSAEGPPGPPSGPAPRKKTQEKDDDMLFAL
Chain of TLN2 312-417 IRS (domain begin residue: 312, domain end residue: 417), Q9Y4G6 (Q9Y4G6 whole entry): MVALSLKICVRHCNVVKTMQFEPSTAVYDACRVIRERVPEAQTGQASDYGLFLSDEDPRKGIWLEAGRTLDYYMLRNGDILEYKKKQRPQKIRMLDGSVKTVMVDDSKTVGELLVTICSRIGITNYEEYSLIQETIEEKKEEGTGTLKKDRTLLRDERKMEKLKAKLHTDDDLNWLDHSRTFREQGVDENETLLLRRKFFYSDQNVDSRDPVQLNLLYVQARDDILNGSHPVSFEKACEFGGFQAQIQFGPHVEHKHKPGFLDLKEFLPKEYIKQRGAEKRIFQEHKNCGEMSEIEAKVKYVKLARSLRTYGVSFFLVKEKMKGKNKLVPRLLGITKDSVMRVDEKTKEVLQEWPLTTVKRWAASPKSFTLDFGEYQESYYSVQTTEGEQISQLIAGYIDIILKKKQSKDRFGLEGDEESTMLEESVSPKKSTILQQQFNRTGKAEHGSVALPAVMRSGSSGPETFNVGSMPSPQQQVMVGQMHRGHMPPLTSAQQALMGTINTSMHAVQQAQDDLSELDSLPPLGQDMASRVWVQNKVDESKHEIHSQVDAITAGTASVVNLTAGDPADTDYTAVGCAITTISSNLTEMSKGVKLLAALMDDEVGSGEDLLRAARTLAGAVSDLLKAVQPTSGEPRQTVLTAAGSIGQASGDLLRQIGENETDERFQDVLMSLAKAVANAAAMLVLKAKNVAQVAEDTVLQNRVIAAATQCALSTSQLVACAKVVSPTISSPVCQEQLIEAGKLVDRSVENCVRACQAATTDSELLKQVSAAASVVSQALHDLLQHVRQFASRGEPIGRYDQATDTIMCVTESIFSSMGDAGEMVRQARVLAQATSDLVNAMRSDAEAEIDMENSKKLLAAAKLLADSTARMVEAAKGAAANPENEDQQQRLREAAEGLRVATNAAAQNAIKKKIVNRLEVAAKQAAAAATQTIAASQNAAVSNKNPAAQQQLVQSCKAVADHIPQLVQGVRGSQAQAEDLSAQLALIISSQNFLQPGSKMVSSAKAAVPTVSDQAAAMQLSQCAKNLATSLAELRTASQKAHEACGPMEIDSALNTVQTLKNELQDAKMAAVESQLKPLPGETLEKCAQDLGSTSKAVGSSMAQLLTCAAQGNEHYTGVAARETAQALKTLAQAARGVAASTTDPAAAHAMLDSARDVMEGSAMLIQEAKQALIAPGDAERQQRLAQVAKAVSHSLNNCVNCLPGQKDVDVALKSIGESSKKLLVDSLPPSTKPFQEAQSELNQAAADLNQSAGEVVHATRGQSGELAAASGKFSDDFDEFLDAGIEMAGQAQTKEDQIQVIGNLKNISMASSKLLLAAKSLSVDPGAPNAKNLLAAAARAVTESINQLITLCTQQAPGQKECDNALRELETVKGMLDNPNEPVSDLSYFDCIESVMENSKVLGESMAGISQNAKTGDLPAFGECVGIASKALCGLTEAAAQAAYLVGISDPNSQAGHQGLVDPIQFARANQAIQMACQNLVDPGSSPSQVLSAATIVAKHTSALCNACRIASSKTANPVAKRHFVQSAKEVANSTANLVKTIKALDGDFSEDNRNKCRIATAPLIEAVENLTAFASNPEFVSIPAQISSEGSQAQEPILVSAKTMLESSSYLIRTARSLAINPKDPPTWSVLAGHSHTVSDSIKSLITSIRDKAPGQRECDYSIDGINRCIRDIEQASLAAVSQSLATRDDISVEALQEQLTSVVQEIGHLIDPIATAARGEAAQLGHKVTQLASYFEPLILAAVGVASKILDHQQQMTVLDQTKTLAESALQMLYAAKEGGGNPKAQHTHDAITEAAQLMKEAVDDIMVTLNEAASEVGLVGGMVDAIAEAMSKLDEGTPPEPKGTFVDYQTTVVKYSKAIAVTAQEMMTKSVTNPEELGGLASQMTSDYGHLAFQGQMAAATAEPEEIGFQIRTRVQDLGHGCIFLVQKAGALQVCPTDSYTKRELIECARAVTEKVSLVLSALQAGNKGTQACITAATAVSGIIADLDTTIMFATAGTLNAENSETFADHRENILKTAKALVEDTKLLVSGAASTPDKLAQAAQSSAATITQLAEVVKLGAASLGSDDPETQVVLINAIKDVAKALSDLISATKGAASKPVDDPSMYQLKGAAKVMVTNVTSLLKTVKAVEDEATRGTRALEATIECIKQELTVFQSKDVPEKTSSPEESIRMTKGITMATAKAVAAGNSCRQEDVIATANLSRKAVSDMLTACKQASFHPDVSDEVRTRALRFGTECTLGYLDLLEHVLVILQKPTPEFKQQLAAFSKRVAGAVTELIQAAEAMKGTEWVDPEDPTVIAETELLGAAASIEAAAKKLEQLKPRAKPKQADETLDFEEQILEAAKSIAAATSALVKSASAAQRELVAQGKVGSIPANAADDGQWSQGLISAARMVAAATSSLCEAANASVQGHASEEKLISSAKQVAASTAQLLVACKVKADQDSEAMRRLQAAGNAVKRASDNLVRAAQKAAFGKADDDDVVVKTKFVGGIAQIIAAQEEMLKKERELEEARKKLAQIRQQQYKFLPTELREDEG

## TELPFTYMTRIPSWVW
[1]
  phage ELISA signal ratio: 30

## TGNVFQFMDPPQWLTH
[1]
  phage ELISA signal ratio: 29.9

## IEIPWTQEFIQHWTQG
[2]
  phage ELISA signal ratio: 18.4

## NSWWLDYEERATLHGD
[3]
  phage ELISA signal ratio: 9.5

## FEDGWMYQDFLKAPET
[4]
  phage ELISA signal ratio: 14.1
[5]
  phage ELISA signal ratio: 9.36

## GFFQFQALPEWIVYMN
[1]
  phage ELISA signal ratio: 12.6

## ELTTFHFYKEAPVWVI
[1]
  phage ELISA signal ratio: 31.5

## FPYNPHWDMLQQETTV
[6]
  phage ELISA signal ratio: 3.09

## WEDGWLIPNAQDFQGM
[7]
  phage ELISA signal ratio: 3.64

## QVFWYPQAEEWPWFLD
[1]
  phage ELISA signal ratio: 34.5

## VSEGQWRPSYLWWTDD
[8]
  phage ELISA signal ratio: 4.64

## IEWEWLDSKEWWPKEF
[8]
  phage ELISA signal ratio: 32.5

## MTMDFHPDWWDVADQW
[9]
  phage ELISA signal ratio: 29.6

## GLVYYDVPFDFGVIDW
[9]
  phage ELISA signal ratio: 13.2

## WDEEDDHWWEHFFWFQ
[8]
  phage ELISA signal ratio: 12.6

## GWYEMEGWGMPKDIET
[10]
  phage ELISA signal ratio: 3.7

## LPPHWFDEMYSITAMY
[2]
  phage ELISA signal ratio: 7.51

## VFEFMDRADWPDWVMM
[1]
  phage ELISA signal ratio: 20.4

## FVDWDIPSWWFQQVTS
[8]
  phage ELISA signal ratio: 15.1

## AFENNQQAILQYMMDV
[2]
  phage ELISA signal ratio: 22.7

## WYEDGWWTPHRMEQTR
[1]
  phage ELISA signal ratio: 30

## WTASQYWVYEDGFIPG
[11]
  phage ELISA signal ratio: 23.7

## DFTWLHSEKWWPEEWG
[8]
  phage ELISA signal ratio: 14.3

## FETPWQIEDVWGMAGF
[5]
  phage ELISA signal ratio: 27.1

## MHDDLDWVHHMAVPQV
[4]
  phage ELISA signal ratio: 27.1

## WDDGFMEYGALPHEQM
[5]
  phage ELISA signal ratio: 12.3

## WDWQTDYGYWEDFVPV
[12]
  phage ELISA signal ratio: 4.08

## QVWWEAYEKRLHVETE
[3]
  phage ELISA signal ratio: 8.09
